{"source": "PubChem BioAssay (NCI)", "key": {"[1]": {"assay": "NCI Yeast Anticancer Drug Screen. Data for the rad52 strain (AID 147);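 note: 0% = growth of vehicle-treated control cultures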", "details": "S. cerevisiae rad52 mutant growth inhibition, active compounds read high", "in_short": "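The repair-mutant yeast strain was incubated with compounds, then growth was read and inhibition derived relative to vehicle.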"}, "[2]": {"assay": "NCI Yeast Anticancer Drug Screen. Data for the wt1 strain (AID 149);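 note: 0% = growth of vehicle-treated wt1 cultures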", "details": "S. cerevisiae wt1 strain (SPY 50644) growth inhibition, active compounds read high", "in_short": "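Growth inhibition read against vehicle controls after compound exposure of the wt1 yeast strain.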"}, "[3]": {"assay": "NCI Yeast Anticancer Drug Screen. Data for the rad50EPP+ strain (AID 151);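 note: 0% = growth of vehicle-treated control cultures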", "details": "S. cerevisiae rad50 mutant strain, active compounds read high", "in_short": "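Vehicle-normalised growth inhibition; rad50EPP+ yeast strain, altered in DNA damage repair, compound-treated.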"}, "[4]": {"assay": "NCI Yeast Anticancer Drug Screen. Data for the rad50 strain (AID 155);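 note: 0% = growth of vehicle-only cultures of the same strain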", "details": "S. cerevisiae rad50 strain growth inhibition, active compounds read high", "in_short": "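Readout: growth inhibition relative to vehicle-treated cultures. Compound exposure was carried out in a genetically defined yeast strain deficient in DNA damage repair.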"}, "[5]": {"assay": "NCI Yeast Anticancer Drug Screen. Data for the mec2-1 strain (AID 157)", "details": "S. cerevisiae mec2-1 strain, active compounds read high", "in_short": "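Mutant yeast (mec2-1) grown with compound; growth inhibition relative to vehicle control reported.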"}, "[6]": {"assay": "NCI Yeast Anticancer Drug Screen. Data for the rad14 strain (AID 159);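 note: 0% = growth of vehicle-treated control cultures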", "details": "S. cerevisiae rad14 strain growth inhibition, active compounds read high", "in_short": "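Growth inhibition vs vehicle controls; genetically altered yeast strain (DNA damage repair defect) treated with test compounds.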"}, "[7]": {"assay": "NCI Yeast Anticancer Drug Screen. Data for the sgs1 mgt1 strain (AID 161);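 note: 0% = growth of cultures given vehicle only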", "details": "S. cerevisiae sgs1 mgt1 strain, active compounds read high", "in_short": "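Growth of a repair-deficient yeast mutant was monitored after compound treatment and expressed as inhibition relative to vehicle-treated cultures.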"}, "[8]": {"assay": "NCI Yeast Anticancer Drug Screen. Data for the CLN2oe strain (AID 163);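 note: 0% = growth of vehicle-only control cultures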", "details": "S. cerevisiae CLN2oe strain, active compounds read high", "in_short": "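Compounds are applied to yeast harbouring a defined cell-cycle control change; reduced growth compared with vehicle-treated controls gives the value.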"}, "[9]": {"assay": "NCI Yeast Anticancer Drug Screen. Data for the cln2 rad14 strain (AID 165);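 note: 0% = growth equal to vehicle treated cultures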", "details": "S. cerevisiae cln2 rad14 strain, active compounds read high", "in_short": "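Readout is yeast growth inhibition versus vehicle-treated controls, using a strain with cln2 and rad14 alterations exposed to compound.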"}, "[10]": {"assay": "NCI Yeast Anticancer Drug Screen. Data for the bub3 strain (AID 167)", "details": "S. cerevisiae bub3 mutant strain, active compounds read high", "in_short": "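Readout: yeast growth inhibition, expressed relative to vehicle-only wells. The test organism is a mutant strain from a panel with lesions in DNA repair or checkpoint genes.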"}, "[11]": {"assay": "NCI Yeast Anticancer Drug Screen. Data for the wt2 strain (AID 169);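 note: 0% = growth of vehicle-treated yeast cultures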", "details": "S. cerevisiae wt2 strain growth inhibition, active compounds read high", "in_short": "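Against vehicle-treated controls, the growth of yeast exposed to each compound was compared, and the inhibition was recorded.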"}, "[12]": {"assay": "NCI Yeast Anticancer Drug Screen. Data for the sgs1 strain (AID 173);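 note: 0% = growth of vehicle-only control cultures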", "details": "S. cerevisiae sgs1 mutant, active compounds read high", "in_short": "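Each compound was added to cultures of the altered yeast strain. Growth was recorded, and inhibition was derived by comparison with vehicle controls.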"}, "[13]": {"assay": "NCI Yeast Anticancer Drug Screen. Data for the mlh1 rad18 strain (AID 175)", "details": "S. cerevisiae mlh1 rad18 strain growth inhibition, active compounds read high", "in_short": "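Genetically defined yeast (DNA repair-deficient) exposed to compounds; growth inhibition determined relative to vehicle.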"}, "[14]": {"details": "at 5.0 µM (retest, dose inferred, filed as 0.5)"}, "[15]": {"details": "at 50.0 µM (retest, dose inferred, filed as 5.0)"}}, "note": "Compounds without any hit were thinned out: in the full panel of roughly 79,000, 15% have a hit. Unmarked numbers belong to inactive results. Calls of active or inactive are those of the source. Cut-off read from the data, not from the text of the source: active = growth inhibition above about 70%; inactive = the rest.", "data": [{"smiles": "BrCc1ccccc1C(c1ccccc1)c1ccccc1", "values": [{"measurement": "growth inhibition", "setting": "[1]; at 1.2 µM", "value": 9, "unit": "%"}, {"measurement": "growth inhibition", "setting": "[1]; at 3.7 µM", "value": "79% (active)"}, {"measurement": "growth inhibition", "setting": "[1]; at 11.0 µM", "value": "96% (active)"}, {"measurement": "growth inhibition", "setting": "[1]; at 33.0 µM", "value": "96% (active)"}, {"measurement": "growth inhibition", "setting": "[1]; at 100.0 µM", "value": "94% (active)"}, {"measurement": "growth inhibition", "setting": "[2]; at 1.2 µM", "value": -2, "unit": "%"}, {"measurement": "growth inhibition", "setting": "[2]; at 3.7 µM", "value": 34, "unit": "%"}, {"measurement": "growth inhibition", "setting": "[2]; at 11.0 µM", "value": "96% (active)"}, {"measurement": "growth inhibition", "setting": "[2]; at 33.0 µM", "value": "97% (active)"}, {"measurement": "growth inhibition", "setting": "[2]; at 100.0 µM", "value": "95% (active)"}, {"measurement": "growth inhibition", "setting": "[3]; at 1.2 µM", "value": 1, "unit": "%"}, {"measurement": "growth inhibition", "setting": "[3]; at 3.7 µM", "value": 6, "unit": "%"}, {"measurement": "growth inhibition", "setting": "[3]; at 11.0 µM", "value": 8, "unit": "%"}, {"measurement": "growth inhibition", "setting": "[3]; at 33.0 µM", "value": 9, "unit": "%"}, {"measurement": "growth inhibition", "setting": "[3]; at 100.0 µM", "value": 15, "unit": "%"}, {"measurement": "growth inhibition", "setting": "[4]; at 1.2 µM", "value": 8, "unit": "%"}, {"measurement": "growth inhibition", "setting": "[4]; at 3.7 µM", "value": "85% (active)"}, {"measurement": "growth inhibition", "setting": "[4]; [14]", "value": 12, "unit": "%"}, {"measurement": "growth inhibition", "setting": "[4]; at 11.0 µM", "value": "97% (active)"}, {"measurement": "growth inhibition", "setting": "[4]; at 33.0 µM", "value": "96% (active)"}, {"measurement": "growth inhibition", "setting": "[4]; [15]", "value": "96% (active)"}, {"measurement": "growth inhibition", "setting": "[4]; at 50.0 µM", "value": "98.1% (active)"}, {"measurement": "growth inhibition", "setting": "[4]; at 100.0 µM", "value": "93% (active)"}, {"measurement": "growth inhibition", "setting": "[5]; at 1.2 µM", "value": 4, "unit": "%"}, {"measurement": "growth inhibition", "setting": "[5]; at 3.7 µM", "value": 42, "unit": "%"}, {"measurement": "growth inhibition", "setting": "[5]; [14]", "value": 21, "unit": "%"}, {"measurement": "growth inhibition", "setting": "[5]; at 11.0 µM", "value": "95% (active)"}, {"measurement": "growth inhibition", "setting": "[5]; at 33.0 µM", "value": "96% (active)"}, {"measurement": "growth inhibition", "setting": "[5]; [15]", "value": "98% (active)"}, {"measurement": "growth inhibition", "setting": "[5]; at 50.0 µM", "value": "98.2% (active)"}, {"measurement": "growth inhibition", "setting": "[5]; at 100.0 µM", "value": "96% (active)"}, {"measurement": "growth inhibition", "setting": "[6]; at 1.2 µM", "value": 3, "unit": "%"}, {"measurement": "growth inhibition", "setting": "[6]; at 3.7 µM", "value": 64, "unit": "%"}, {"measurement": "growth inhibition", "setting": "[6]; at 11.0 µM", "value": "96% (active)"}, {"measurement": "growth inhibition", "setting": "[6]; at 33.0 µM", "value": "97% (active)"}, {"measurement": "growth inhibition", "setting": "[6]; at 100.0 µM", "value": "95% (active)"}, {"measurement": "growth inhibition", "setting": "[7]; [14]", "value": 58, "unit": "%"}, {"measurement": "growth inhibition", "setting": "[7]; [15]", "value": "98% (active)"}, {"measurement": "growth inhibition", "setting": "[7]; at 50.0 µM", "value": "97.9% (active)"}, {"measurement": "growth inhibition", "setting": "[8]; at 1.2 µM", "value": 8, "unit": "%"}, {"measurement": "growth inhibition", "setting": "[8]; at 3.7 µM", "value": 64, "unit": "%"}, {"measurement": "growth inhibition", "setting": "[8]; at 11.0 µM", "value": "97% (active)"}, {"measurement": "growth inhibition", "setting": "[8]; at 33.0 µM", "value": "97% (active)"}, {"measurement": "growth inhibition", "setting": "[8]; at 100.0 µM", "value": "96% (active)"}, {"measurement": "growth inhibition", "setting": "[9]; [14]", "value": 49, "unit": "%"}, {"measurement": "growth inhibition", "setting": "[9]; [15]", "value": "93% (active)"}, {"measurement": "growth inhibition", "setting": "[9]; at 50.0 µM", "value": "95.8% (active)"}, {"measurement": "growth inhibition", "setting": "[10]; at 1.2 µM", "value": 4, "unit": "%"}, {"measurement": "growth inhibition", "setting": "[10]; at 3.7 µM", "value": 56, "unit": "%"}, {"measurement": "growth inhibition", "setting": "[10]; [14]", "value": 24, "unit": "%"}, {"measurement": "growth inhibition", "setting": "[10]; at 11.0 µM", "value": "96% (active)"}, {"measurement": "growth inhibition", "setting": "[10]; at 33.0 µM", "value": "97% (active)"}, {"measurement": "growth inhibition", "setting": "[10]; [15]", "value": "97% (active)"}, {"measurement": "growth inhibition", "setting": "[10]; at 50.0 µM", "value": "97.3% (active)"}, {"measurement": "growth inhibition", "setting": "[10]; at 100.0 µM", "value": "94% (active)"}, {"measurement": "growth inhibition", "setting": "[11]; at 1.2 µM", "value": -1, "unit": "%"}, {"measurement": "growth inhibition", "setting": "[11]; at 3.7 µM", "value": 62, "unit": "%"}, {"measurement": "growth inhibition", "setting": "[11]; at 11.0 µM", "value": "97% (active)"}, {"measurement": "growth inhibition", "setting": "[11]; at 33.0 µM", "value": "96% (active)"}, {"measurement": "growth inhibition", "setting": "[11]; at 100.0 µM", "value": "95% (active)"}, {"measurement": "growth inhibition", "setting": "[12]; at 1.2 µM", "value": 9, "unit": "%"}, {"measurement": "growth inhibition", "setting": "[12]; at 3.7 µM", "value": "84% (active)"}, {"measurement": "growth inhibition", "setting": "[12]; at 11.0 µM", "value": "97% (active)"}, {"measurement": "growth inhibition", "setting": "[12]; at 33.0 µM", "value": "97% (active)"}, {"measurement": "growth inhibition", "setting": "[12]; at 100.0 µM", "value": "96% (active)"}, {"measurement": "growth inhibition", "setting": "[13]; [14]", "value": "82% (active)"}, {"measurement": "growth inhibition", "setting": "[13]; [15]", "value": "97% (active)"}, {"measurement": "growth inhibition", "setting": "[13]; at 50.0 µM", "value": "98.3% (active)"}]}]}
